Broadly, the inhibition is the drop in the measured response relative to a control, in per cent.

The whole screen tested about 330,000 compounds, of which about 1,900 (0.58%) were called active. Not shown: some 4% with an inconclusive outcome. Not all results are given here. Potency and affinity values are given separately. Values without a mark were called inactive. Cut-off read from the data, not from the text of the source: inconclusive = inhibition above about 70% without an active follow-up result; inactive = below that.

The assay is described as follows: M. tuberculosis growth inhibition, HTS (AID 449762).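 Note: bacterial growth assessed after seven days of incubation.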 The conditions noted are these: M. tuberculosis H37Rv growth inhibition, 7H9 media; at 25 µM; active compounds read high.
For the compound `O=C1c2ccc([N+](=O)[O-])cc2S(=O)(=O)N1Cc1ccccc1`, the inhibition was -6.93%. With `CCc1noc(C)c1C(=O)Nc1nc(-c2cc(C)ccc2C)c(C)s1` the figure was -0.88%.

Take `CCc1noc(C)c1C(=O)Nc1nc2ccc(F)cc2s1`: the inhibition is 68.5%.

On to `CC(=NCc1cccnc1)C1=C(O)c2ccccc2C1=O`, for which the inhibition was -1.08%. As for `CC(=NCc1ccc2c(c1)OCO2)c1c(O)[nH]c(=O)[nH]c1=O`, the inhibition is -12.3%. With `CCn1c(=O)c2cc(C(=O)NCCC(C)C)sc2c2ccccc21` the figure was 9.29%; with `O=C(Cn1nnc2ccccc21)c1cccc([N+](=O)[O-])c1`, -4.83%.

`CN(C(=O)c1ccc(-c2ccccc2)cc1)C1CCCCC1`: the inhibition is 53.6%. With `CCOc1ccc(NS(=O)(=O)c2ccc(C(=O)N(C)CC(=O)Nc3ccc(C)cc3)cc2)cc1` the figure was 56.7%; with `CCSc1ccc(-c2nn(-c3ccccc3)cc2/C=C(/C#N)C(=O)NCCCOC)cc1`, 6.88%; with `CCCSc1ccc(-c2nn(-c3ccccc3)cc2/C=C(/C#N)C(=O)NCCCOC)cc1`, -1.57%. For `O=C(N/N=C(/CC(=O)c1cccs1)C(F)(F)F)c1ccc(O)cc1`, the inhibition is 33.1%. With `O=C(N/N=C(\CC(=O)c1cccs1)C(F)(F)F)c1cccnc1` the figure was -1.08%; with `CC(C)Nc1nc(NC(C)C)nc(OCCOC(=O)c2ccccc2)n1`, 2.84%; with `CCOC(=O)[C@@H]1[C@H]2COc3cc(OC)ccc3[C@H]2N2C(=O)N(c3ccc(C(F)(F)F)cc3)C(=O)[C@@]12C`, 6.64%. With `CCOC(=O)[C@@H]1[C@H]2COc3cc(OC)ccc3[C@@H]2N2C(=O)N(c3ccc(C(F)(F)F)cc3)C(=O)[C@]12C`, the inhibition is 1.49%.

Turning to `O=C(CC1SC(=O)N(c2ccccc2)C1=O)Nc1ccc(Cl)cc1` (stereo unspecified), the inhibition was -2.72%. With `O=C(NN=C1CCCC1)c1cccc(Br)c1` the figure was 8.38%. With `O=C(N/N=C1\CCCc2ccccc21)c1cccc(Br)c1` the figure was 17.8%; with `O=C(Nc1ccc(Nc2ccccc2)cc1)C1CC1`, 0.68%. With `O=C(Nc1ccc(N2CCOCC2)cc1)C1CC1` the figure was -20.2%. As to `CC(C)(C)c1ccc(OCCC(=O)NNC(=O)c2ccccc2)cc1`, the inhibition is -10.6%.

For `O=C(COc1ccc([N+](=O)[O-])cc1)N(Cc1cccs1)C1CCS(=O)(=O)C1` (stereo unspecified), the inhibition is -4.33%.

With `COc1ccccc1N1CCN(S(=O)(=O)CCNC(=O)CC2CCCCC2)CC1`, the inhibition was -4.01%. With `COCCNC(=O)C(c1ccc(C)cc1)N(C(=O)C(=O)NC1CCCC1)c1ccc2c(c1)OCCO2` (stereo unspecified) the figure was 0.7%; with `COCCNC(=S)N/N=C(\C)c1ccc(O)cc1`, -0.19%. With `COCCNC(=S)N/N=C(\C)c1ccc(OC(F)F)cc1` the figure was 2.04%; with `O=C(Nc1ccccc1-c1nc2ccccc2[nH]1)c1sc2ccccc2c1Cl`, 8.98%; with `CCN1CCN(Cc2ccc(NC(=O)c3ccc(C)c(NC(=O)c4ccnnc4)c3)cc2C(F)(F)F)CC1`, -1.41%.

Take `CCN1CCN(Cc2ccc(NC(=O)c3ccc(C)c(NC(=O)c4ccc5n[nH]nc5c4)c3)cc2C(F)(F)F)CC1`: the inhibition is 4.3%. Take `COC(=O)c1cc(NC(=O)Cc2ccc(OC)cc2)cc(C(=O)OC)c1`: the inhibition is -3.89%. With `CC1CCC(NC(=O)COC(=O)C2=NN(c3ccccc3)C(=O)CC2)CC1` (stereo unspecified) the figure was 1.24%; with `COc1cccc2cc(C(=O)Nc3ccc(S(=O)(=O)NCC4CCCO4)cc3)c(=O)oc12` (stereo unspecified), 1.32%; with `Cc1ccccc1C(=O)/C(C#N)=N/Nc1c(C)n(C)n(-c2ccccc2)c1=O`, -1.13%. With `O=C(/C=C/c1c(F)cccc1Cl)Nc1ccncc1` the figure was 9.18%. With `O=C(Nc1ccc(OC(F)(F)F)cc1)c1ccc2nccnc2c1` the figure was 66.2%; with `O=C(Nc1ccc(OC(F)(F)F)cc1)c1ccc2nc[nH]c2c1`, 41.2%; with `S=C(NCCC(c1ccccc1)c1ccccc1)Nc1ccc(Cl)cc1`, 1.85%. Take `O=c1cc(N2CCOCC2)cnn1-c1ccccc1`: the inhibition was 14.3%. Take `O=S(=O)(Nc1ccccc1)c1ccc(S(=O)(=O)N2CCCC2)cc1`: the inhibition was -1.05%.

As for `Nc1ncc([N+](=O)[O-])s1`, the inhibition is -0.165%. With `O=[N+]([O-])c1cc(-c2ncccn2)cs1` the figure was 0.84%; with `CCn1nnc(-c2ccccc2NS(=O)(=O)c2ccc(S(=O)(=O)N(C)C3CCCCC3)cc2)n1`, 2.36%. With `N#Cc1ccccc1COC(=O)CCC(=O)c1cccs1` the figure was 5.44%; with `c1ccc2c(CNc3ccc(CNc4ncn[nH]4)cc3)cccc2c1`, 1.09%; with `C/C(=N\NC(=O)c1c[nH]c2ccccc12)c1ccco1`, 19.6%. Regarding `C/C(=N/NC(=O)c1ccccn1)c1ccncc1`, the inhibition is 39.2%.

As for `COc1ccc(CN2CCC(Oc3ccc(C(=O)NCc4ccccn4)cc3)CC2)c(F)c1`, the inhibition was -12.3%.

Take `CCOc1ccc(NC(=O)NC2CCCc3ccccc32)cc1` (stereo unspecified): the inhibition was -11.3%. With `Cc1cnnc2ccc3c(no[n+]3[O-])c12` the figure was 0.29%; with `Cc1cc2c(N)cccc2nn1`, -2.97%; with `Cc1ccc(-n2c(CSc3nc(C)cc(C)n3)n[nH]c2=S)cc1`, -6.43%. With `N#Cc1c(N)nc2c(c1-c1ccc(Br)s1)CCCC2` the figure was 0.77%. With `Cc1ccc(C)c(NC(=O)CN(C)C(=O)[C@@H](NC(N)=O)C(C)C)c1` the figure was 1.17%. On to `OCC1OC(n2cnc3c(NC4CCCC4)ncnc32)C(O)C1O` (stereo unspecified), for which the inhibition is -0.62%. With `OC[C@H]1O[C@@H](n2cnc3c(NC4CCCC4)ncnc32)[C@H](O)[C@@H]1O` the figure was -4.16%. `COc1cc(/C=C\C(=O)NCc2ccc3[nH]c(C)cc3c2)cc(OC)c1OC`: the inhibition was -3.67%. With `O=C(Cn1cnc2c(nnn2-c2ccccc2)c1=O)N1CCC(Cc2ccccc2)CC1` the figure was -6.42%; with `COc1ccc(-n2nnc3c(=O)n(CC(=O)N4CCC(Cc5ccccc5)CC4)cnc32)cc1`, -2.79%. With `CCc1ccc(C(=O)COC(=O)C(CCSC)NC(=O)C23CC4CC(CC(C4)C2)C3)cc1` (stereo unspecified) the figure was 1.72%. For `CCCCNC(=S)N(C)/N=C/c1ccccc1F`, the inhibition is 7.41%. With `CCCCNC(=S)N(C)/N=C/c1c(F)cccc1F` the figure was -1.55%; with `FC(F)(F)c1cc(CCN2C(=S)NC[C@@H]2CC2CCCCC2)cc(C(F)(F)F)c1`, -2.31%; with `CCCC[C@@H]1CN=C(N)N1CCc1cc(C(F)(F)F)cc(C(F)(F)F)c1`, 4.85%. With `COc1ccccc1CC(=O)NC1CCCCCC1` the figure was -3.92%; with `CC1CCCCC1NC(=O)Cn1c(CN2CCCCC2)nc2ccccc2c1=O` (stereo unspecified), 5.05%. With `COc1ccc(N2C(=O)CC(NNC(=O)c3cc(C)oc3C)C2=O)cc1` (stereo unspecified) the figure was -4.63%. As to `NC1=CC(=O)c2cccc3cccc1c23`, the inhibition is -0.47%. With `O=C1C(=O)c2cccc3cccc1c23` the figure was 3.34%. With `COc1cc2c(cc1NC(=O)COC(=O)CNS(=O)(=O)c1ccc(C)cc1)oc1ccccc12` the figure was 20.6%; with `Cc1ccc(C)c(NC(=O)CCNS(=O)(=O)c2ccc3[nH]c(=O)oc3c2)c1`, -1.71%. With `CC1(c2ccc(OC(F)F)cc2)NC(=O)N(CC(=O)Nc2ccc3c(c2)OCO3)C1=O` (stereo unspecified) the figure was 1.98%; with `CC1(c2ccc(Cl)cc2)NC(=O)N(CC(=O)c2ccc3c(c2)OCO3)C1=O` (stereo unspecified), -11.1%. As to `CCN(CC(=O)Nc1ccccc1C(=O)OC)S(=O)(=O)c1ccccc1`, the inhibition is -8.58%.

For the compound `Cc1nc(-c2nnc(SCC(=O)Nc3cc(Cl)cc(Cl)c3)n2C)cs1`, the inhibition is -8.27%. For `CC1CCCCN1C(=O)C1CCN(S(=O)(=O)c2ccc(-n3cnnn3)cc2)CC1` (stereo unspecified), the inhibition was -3.02%. With `COc1ccc(OC)c2[nH]c(=O)c(CCNC(=O)c3ccc(Br)o3)cc12` the figure was -4.84%. With `Cc1cc(=O)oc2cc(OCC(=O)N3CCN(C(=O)C4COc5ccccc5O4)CC3)ccc12` (stereo unspecified), the inhibition is 5.34%. With `Cc1cc(=O)oc2cc(OCC(=O)N3CCN(C(=O)C4COc5ccccc5O4)CC3)c(Cl)cc12` (stereo unspecified) the figure was 68.3%; with `O=C(NCCN1CCOCC1)C1CCCN(S(=O)(=O)c2ccc(F)cc2)C1` (stereo unspecified), -1.03%; with `CC(=O)C1=NOC(CNc2ncc(C(F)(F)F)cc2Cl)C1` (stereo unspecified), -4.07%. With `NNC(=O)C1=NOC(CNc2ncc(C(F)(F)F)cc2Cl)C1` (stereo unspecified) the figure was -0.88%; with `O=c1c2nncn2c2cc(C(F)(F)F)ccc2n1CCNc1ncc(C(F)(F)F)cc1Cl`, -1.6%; with `O=c1[nH]c2cc(Cl)ccc2n(CCNc2ncc(C(F)(F)F)cc2Cl)c1=O`, -0.44%. With `Cc1nnc(SCc2c(Cl)cccc2Cl)s1` the figure was 7.37%.

Turning to `O=C(C1CCCN(c2ncnc3c2nc2n3CCCCC2)C1)N1CCN(c2ccc(F)cc2)CC1` (stereo unspecified), the inhibition was 23.2%. For `O=C(C1CCCN(c2ncnc3c2nc2n3CCCCC2)C1)N1CCN(c2ccccc2)CC1` (stereo unspecified), the inhibition is 6.98%. Regarding `COc1cc2c(cc1NC(=O)Cc1ccc(C)cc1)oc1ccccc12`, the inhibition is -1.99%. With `CCOP(=O)(OCC)C(NC(=O)c1ccccc1)=C(Cl)Cl`, the inhibition was -0.5%. Turning to `CCOc1ccccc1/C=C(/NC(=O)c1ccccc1)C(=O)N1CCCCC1`, the inhibition was 4.77%. With `COc1ccc(/C(C)=N/N2CCCCC2)c(O)c1` the figure was 0.48%.

Values taken from PubChem BioAssay AID449762 (Southern Research Specialized Biocontainment Screening …, 2010).
